About 83,000 compounds went through this panel and 20% of them were active in at least one assay; those are over-represented in the sample as a whole.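 Each cell line was grown in a 96-well plate and treated with one concentration of compound for 48 hours. Values below 10 were considered active.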 Calls of active or inactive are those of the source.
Each compound was assayed on IGROV1 ovarian (assay: NCI-60 one-dose screen, 48 h (100 = growth as untreated, 0 = no growth, -100 = all killed)). Settings: 10 µM unless noted.
Description: Growth inhibition of the IGROV1 human tumor cell line is measured as a screen for anti-cancer activity. Cells are grown in 96 well plates and exposed to the test compound for 48 hours. Compounds are tested at a single concentration, which is 10^-5 M for most compounds. The reported endpoint is percent growth (GI% or GIPRCNT), where numbers from 0 - 100% represent growth inhibition, and numbers from -100% - 0 represent cell death. For example, a value of 40 represents 60% growth inhibition. A value of 0 means no net growth occurred over the course of the experiment. A value of -40 indicates 40% of cells at the beginning of the experiment died by the end of the experiment. A value of -100 means all cells are dead at the end of the experiment.
NCI-60 Human Tumor Cell Lines Screen was performed using the standard one-dose NCI protocol, which is described in more detail at https://dtp.cancer.gov/discovery_development/nci-60/default.htm.
Compounds with GIPRCNT values below 10 were considered active. Activity score was based on GIPRCNT using the following formula: […]
Score is 0 for GIPRCNT values of 100 or above, 50 for GIPRCNT values of 0, and 100 for GIPRCNT values of -100.
COc1cccc(/C=C2\COc3ccc(O)cc3C2=O)c1 was tested, and the growth was 84.4% (inactive). N#CCC1=NC(c2cccs2)=Nc2ccccc2S1 was tested, and the growth was 86.4% (inactive). In the case of COc1cccc(C(=O)OCC(O)C(=O)NC23CC4CC(CC(C4)C2)C3)c1 (stereo not given), the growth is reported as 104% (inactive). CC/C=C\C/C=C/C=C1/C(=O)C=C[C@@H]1C/C=C\CCCC(=O)OC was tested, and the growth was 65.4% (inactive). For O=C1NC(=C(Cl)Cl)/C(=N/S(=O)(=O)N2CCCCC2)N1, the growth was 1.81% (active). For CC(C)=CC(=O)N[C@@H]1CC2CCC3C(CC[C@@]4(C)C3CC[C@@H]4C(C)N(C)C)[C@@]2(C)C[C@@H]1O (stereo not given in full), the growth was 61.9% (inactive). CCCCCCCCCCCCCCCCOC(=O)c1c(C)[nH]c(/C=C2\N=C(c3ccc[nH]3)C=C2OC)c1C was tested, and the growth was 35.6% (inactive). For CC(C)[C@@]12C[C@@H](OC(=O)COC(=O)c3ccccc3)[C@@](C)(O1)[C@@H]1CC[C@@H](C)[C@H]1[C@@H]2OC(=O)/C=C/c1ccccc1, the growth was 114% (inactive). For CCN(CC)CCCC(C)Nc1ccc2cc(OC)ccc2n1 (stereo not given), the growth was 105% (inactive). In the case of O=C1/C(=C/c2ccccc2)CN(C(=O)c2cccnc2)C/C1=C\c1ccccc1, the growth is reported as 2.89% (active). O=C(NCc1ccccc1O)c1cccc2ccccc12 was tested, and the growth was 62% (inactive). With O=C1c2cccnc2C(=O)c2c1c(C(=O)OCCCN1CCCCC1)c1ccccn21 the growth was -5% (active). COC(=O)c1ccc2c(c1)c1c(C)c3ccncc3c(C)c1n2C was tested, and the growth was 24% (inactive). In the case of O=C1NC(=C(Cl)Cl)/C(=N/S(=O)(=O)NCCc2c[nH]c3ccccc23)N1, the growth is reported as 98.7% (inactive). Cc1ncc(C(=O)Nc2ccc(CN3CCN(C)CC3)c(C(F)(F)F)c2)cc1C#Cc1cnc(N)c2cnccc12 was tested, and the growth was -31.3% (active). C=CC1(C)C(O[Si](C)(C)C(C)(C)C)CC2C3OC(=O)NC31c1cccc3c1[C@H](C(=O)N3C)C2(C)C (stereo not given in full) was tested, and the growth was 80.9% (inactive). C=C1C(=O)O[C@H]2[C@H]1CC/C(COC(=O)/C=C\C(=O)NCc1ccc(Cn3c(=O)sn(-c4ccccc4)c3=O)cc1)=C\CC[C@@]1(C)O[C@@H]21 was tested, and the growth was 77.4% (inactive). With CCCCN1C(=O)/C(=c2\sc3n(c2=O)NC2C(N=3)N(CC)C(=O)N2CC)c2ccccc21 (stereo not given) the growth was 47% (inactive). With Cc1ncc(C(=O)Nc2ccc(CN3CCN(C)CC3)c(C(F)(F)F)c2)cc1C#Cc1cnc(N)c2ccncc12 the growth was -42.5% (active). In the case of CN(C)c1ccc(-c2cc(-c3ccc(Nc4nc(Nc5ccc(Cl)cc5)nc(Nc5ccc(Cl)cc5)n4)cc3)nc(N)c2C#N)cc1, the growth is reported as 55% (inactive). CCn1cc(C(=O)N/N=C/c2ccc(Br)cc2)c(=O)c2cc(F)c(N3CCNC(C)C3)c(F)c21 (stereo not given) was tested, and the growth was 71.3% (inactive). In the case of Nc1ccc([N+](=O)[O-])cc1N=C/C=C/c1ccccc1, the growth is reported as 64.8% (inactive). For COCCCOc1cc(C[C@@H](C[C@H](N)[C@@H](O)C[C@H](C(=O)NCC(C)(C)C(N)=O)C(C)C)C(C)C)ccc1OC, the growth was 111% (inactive). With CC1=NN(c2ccc(Cl)cc2)CC1(C)N=O (stereo not given) the growth was 103% (inactive). O=C(/C=C/c1ccccc1)Nc1ncc(Cc2ccccc2)s1 was tested, and the growth was 26.1% (inactive). For CCNC(=O)Oc1ccc(/C(=C(/C)Cc2ccc(OC)cc2)c2ccc(OCCN3CCCC3)cc2)cc1, the growth was 88% (inactive). With CN(C)c1ccc(C(=NO)c2ccc(N(C)C)cc2)cc1 the growth was 51.9% (inactive). For COP(=O)(OC)c1nnn(-c2cccc([N+](=O)[O-])c2)c1C, the growth was 110% (inactive). With COc1ccc2c(c1)c(-c1cc(-c3cn(C)c4ccc(OC)cc34)on1)cn2C the growth was 87.4% (inactive). In the case of COc1cccc(NC(=O)c2cccc(C3CCc4c(cc(OC)c(OC)c4OC)O3)c2)c1 (stereo not given), the growth is reported as 65.6% (inactive). CCOC(=O)N1CCN(S(=O)(=O)c2oc(-c3ccc(Cl)cc3)nc2C#N)CC1 was tested, and the growth was 87.9% (inactive). O=C1NC(=Nc2ccc(O)cc2)S/C1=C\c1cccs1 was tested, and the growth was 38.5% (inactive). With CCN(CC)CCN(CCN(CC)CC)c1ccccc1 the growth was 90% (inactive). In the case of CC1=CCC[C@@H]2C1(C)CC[C@H](C)[C@@]2(C)CC1=CC(=O)C(SC(C)(C)C)=CC1=O (stereo not given in full), the growth is reported as 99.4% (inactive). For COc1cccc(Nc2ccnc3[nH]c4ccc([N+](=O)[O-])cc4c23)c1, the growth was 33.1% (inactive). In the case of O=C1Nc2ccccc2C2c3cccn3-c3ccccc3N12 (stereo not given), the growth is reported as 74.1% (inactive). For c1ccc2cc(Cn3c[n+](Cc4ccc5ccccc5c4)c4ccccc43)ccc2c1, the growth was -42.4% (active). With CCN(CC)CCNC(=O)c1ccc(-c2nc3ccc4[nH]ncc4c3c3c2CCCC3)cc1 the growth was 35.3% (inactive). For COc1ccc(OC)c(Nc2nnc(-c3ccc(Cl)cc3)o2)c1, the growth was 81.1% (inactive). With Nc1c(C(=O)O)cc(Cl)cc1[N+](=O)[O-] the growth was 100% (inactive).

Source: PubChem BioAssay (NCI)
